S1P4 ag = S1P4 receptor agonists, primary screen, cell-based; S1P4-expressing cell line, agonist reporter assay; activation, % at 4.98 µM; 220,000 compounds, 0.35% hits; AID 1509, 2009; in the data active = activation above about 11%;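 also: 0% = DMSO vehicle and 100% = reference agonist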
S1P3 antagonist = S1P3 receptor antagonists, primary screen, cell-based; AID 485, 2006; inhibition, % at 4.98 µM; Sphingosine 1-phosphate receptor 3 (Homo sapiens), Q99500; 170,000 compounds, 0.27% hits; CHO S1P3 NFAT-BLA reporter, FRET fluorescence, antagonist mode;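 active = inhibition above the plate cutoff, the mean inhibition of test wells on that plate plus 3 SD, cut at about 28% in these data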;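 also: cells challenged with S1P at its EC80 of 0.8 µM; blue over green emission ratio from cleaved BLA substrate after 4 h stimulation; 0% = S1P-stimulated wells and 100% = unstimulated DMSO-only wells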
Arbovirus inh = antivirals against arbovirus infection, primary screen, cell-based, full library, 10K replicate subset; inhibition, % at 10 µM; arbovirus infection cell-based antiviral screen; 200,000 compounds, 0.37% hits; in the data active = inhibition above about 30%
S1P4 antagonist = S1P4 receptor antagonists, primary screen, cell-based. 220,000 compounds, 0.26% hits. inhibition, % at 4.98 µM. S1P4-expressing cells, antagonist mode, reporter read-out. AID 1510, 2009; in the data active = inhibition above about 29%;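 also: 0% = wells stimulated with agonist and 100% = vehicle wells without agonist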
Redox H2O2 prof = compounds producing H2O2 with reducing agent – biochemical, NIH compound library profiling, artefact control for MLSCN library redox annotation, primary screen | activation, % at 10 µM | DTT-dependent redox cycling H2O2, phenol red/HRP absorbance; 100% = 100 µM peroxide control, 0% = buffer | AID 878, 2007 | 200,000 compounds, 0.03% hits;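 active = activation of at least 50% relative to the plate's high and low controls in the primary single-dose screen; inactive = activation below 50%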;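 also: compound incubated with DTT at 0.8 mM final as the reducing agent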
p97 ATPase inh = inhibitors of human p97 ATPase, primary screen, biochemical; Transitional endoplasmic reticulum ATPase (Homo sapiens), P55072; recombinant p97 ATPase, Kinase-Glo ATP luminescence, 3 h; inhibition, % at 8 µM; 220,000 compounds, 0.42% hits; in the data active = inhibition above about 15%;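 also: 0% = DMSO vehicle and 100% = wells lacking enzyme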
S1P4 antag cf = S1P4 receptor antagonists, human, confirmation, cell-based | inhibition, % at 4.98 µM | S1P4-expressing cell line, antagonist mode, reporter read-out | shares compounds with S1P4 antagonist | 520 compounds, 71% hits; in the data active = inhibition above about 30%
S1P1 antag = S1P1 receptor antagonists, human, counter-screen for S1P4 antagonist project, cell-based; shares compounds with S1P4 antagonist; cell-based S1P1 antagonist counterscreen, inhibition; inhibition, % at 4.98 µM; 520 compounds, 37% hits; AID 1564, 2009; in the data active = inhibition above about 40%;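 also: receptor stimulated with S1P near its EC80; 0% = agonist stimulated wells and 100% = vehicle only wells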
Target sequence (P21453 whole entry, looked up): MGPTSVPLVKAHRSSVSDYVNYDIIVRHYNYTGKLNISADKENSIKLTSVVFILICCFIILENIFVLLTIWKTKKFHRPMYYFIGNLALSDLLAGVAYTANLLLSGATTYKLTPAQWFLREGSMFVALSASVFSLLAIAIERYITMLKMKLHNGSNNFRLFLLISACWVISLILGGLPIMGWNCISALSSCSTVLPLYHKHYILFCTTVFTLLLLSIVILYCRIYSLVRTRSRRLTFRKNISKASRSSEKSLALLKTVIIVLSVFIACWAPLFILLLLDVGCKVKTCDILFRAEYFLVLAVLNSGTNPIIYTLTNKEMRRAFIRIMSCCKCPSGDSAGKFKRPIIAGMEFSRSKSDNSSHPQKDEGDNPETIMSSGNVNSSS
* hit, by the source's call; . = not tested or not shown. In the library only some 1.6% were active in any assay of this set; here they are far more common.

SMILES	S1P4 ag	S1P3 antagonist	Arbovirus inh	S1P4 antagonist	Redox H2O2 prof	p97 ATPase inh	S1P4 antag cf	S1P1 antag
O=C(Cn1nc(-c2ccccc2)nc1-c1ccccc1)OC1CCCCC1	0.9	.	3.3	-0.3	-0.2	-10.3	.	.
O=C(N/N=C/C(Br)=C/c1ccccc1)c1n[nH]c2c1CCC2	-1.8	.	-35.8	31.5*	0.1	6.4	45.8*	81.7*
O=C(Nc1ccccc1)Nc1cc(OCC(F)(F)F)cc(OCC(F)(F)F)c1	-1.2	-4.5	-34.0	101.0*	-0.6	-1.2	112.2*	-6.2
O=C(COC(=O)c1ccccc1O)Nc1ccc(S(=O)(=O)N2CCCCC2)cc1	-1.2	-15.4	11.3	-15.8	-0.8	2.4	.	.
O=C(CSCc1cccc(Cl)c1)Nc1ccccc1-c1ccccc1	0.3	2.0	-5.7	3.4	0.1	-6.1	.	.
CC(C)(O)C#Cc1ccc(C(=O)NCc2ccccc2F)cc1	-0.2	4.3	1.8	-5.0	-0.2	3.6	.	.
CSc1ccccc1NC(=O)C(=O)c1c[nH]c2ccccc12	5.6	-17.7	-2.6	45.3*	0.6	5.3	5.0	46.9*
O=C(CCCSc1nnnn1-c1ccccc1)c1ccc(F)cc1	1.5	.	5.5	-6.1	-3.9	-1.7	.	.
COCCCN1CCN(C2Cc3ccccc3Sc3ccc(Cl)cc32)CC1 (stereo unspecified)	0.4	-21.8	-35.8	29.1*	0.7	-13.3	-2.7	0.1
CCC(C)(C)NC(=O)c1ccc2c(c1)N(CC(=O)OC)C(=O)C(C)(C)O2	0.2	-3.7	13.2	-18.3	0.3	-0.1	.	.
NC(=O)c1cc(NC(=O)c2cc(Br)c(Br)s2)cc(C(N)=O)c1	-0.2	-7.2	4.2	3.0	-1.9	4.7	.	.
Cc1onc(-c2ccccc2Cl)c1C(=O)OCn1nnc2ccccc2c1=O	-1.9	-7.0	3.0	29.8*	0.2	-6.5	11.1	3.5
Cc1ccc(C)c(C(=O)Cn2ncc(Cl)c(Cl)c2=O)c1	0.4	.	-49.5	66.6*	-0.8	-1.1	115.5*	58.9*
O=C1CCCCc2sc(Br)c([N+](=O)[O-])c2N1	-3.2	0.8	.	79.8*	.	12.4	102.2*	65.7*
COC(=O)c1c(N)sc(Cc2ccccc2)c1C	1.7	4.5	-29.9	6.6	-0.4	2.8	.	.
O=C(N/N=C/c1cc([N+](=O)[O-])ccc1O)c1cc(-c2ccccc2)nc2ccccc12	0.8	-13.7	-23.6	-9.3	0.4	0.7	.	.
Cc1cccc2cc3c(nc12)SC(=NCC1CCCO1)N(Cc1ccco1)C3 (stereo unspecified)	2.4	5.7	-12.9	56.3*	0.7	2.7	22.2	47.4*
COCCN=C1Sc2nc3c(C)cccc3cc2CN1Cc1ccco1	-0.5	.	-8.8	50.8*	2.0	2.1	23.7	8.1
O=C(CCCN1C(=O)/C(=C/c2cccs2)SC1=S)Nc1ccc(C(=O)O)cc1	1.2	-4.2	21.9	0.5	4.1	4.3	.	.
Cn1c(=O)c2ncn(CC(=O)N/N=C/c3ccco3)c2n(C)c1=O	1.5	7.7	-9.8	-28.6	-0.1	1.0	.	.
Cc1ccc(Cl)cc1NC(=O)CCN1C(=O)C2C3CCC(C3)C2C1=O (stereo unspecified)	-1.5	-2.8	-5.1	-1.0	-0.1	0.5	.	.
CCC(Sc1nncn1C)C(=O)Nc1nnc(-c2ccccc2Cl)s1 (stereo unspecified)	-0.9	-19.8	6.8	33.0*	0.2	-1.4	27.9	4.7
CC(=O)N1C(=O)/C(=C2\SC(=S)N(NS(=O)(=O)c3ccc(C)cc3)C2=O)c2ccccc21	1.3	-6.3	0.2	-8.5	-0.2	4.6	.	.
Cc1cc(C(=O)Cn2ncc(Cl)c(Cl)c2=O)c(C)n1CC(F)(F)F	-1.2	-0.4	-38.0	89.6*	0.1	-6.5	105.0*	64.7*
